In PubChem BioAssay (NCI):
Compounds without any hit were thinned out: in the full panel of roughly 83,000, 20% have a hit.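 Note: values are percent growth. 100 is the growth of untreated cells, values between 100 and 0 indicate rising inhibition; between -100 and 0 indicates cell death.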 Unmarked numbers belong to inactive results. The source made the active and inactive calls. How the source made its calls: active means growth percent below 10; inactive means the rest.

Experiments:
Assay in all cases: NCI-60 one-dose screen, 48 h (100 = growth as untreated, 0 = no growth, -100 = all killed)
Conditions in all cases: 10 µM unless noted
[1] = system: NCI-H23 lung
[2] = system: NCI-H226 lung
[3] = system: NCI-H322M lung
[4] = system: NCI-H460 lung
[5] = system: HOP-92 NSCLC
[6] = system: NCI-H522 lung
[7] = system: A549/ATCC NSCLC
[8] = system: 786-0 renal
[9] = system: COLO 205 colon
[10] = system: DU-145 prostate
[11] = system: K-562 leukemia
[12] = system: MALME-3M melanoma
[13] = system: MDA-MB-231 breast
[14] = system: RXF 393 renal
[15] = system: SF-268 CNS
[16] = system: SF-295 CNS
[17] = system: SF-539 CNS
[18] = system: M14 melanoma
[19] = system: UACC-257 melanoma
[20] = system: HOP-62 NSCLC

Nc1c(C(=O)Nc2c(Cl)cccc2Cl)sc2nc3c(cc12)C(=O)CCC3
growth [1]: 48.5%
growth [2]: 71.2%
growth [3]: 56.7%
growth [4]: 12.9%
growth [5]: 42.6%
growth [6]: 6.59% (active)
growth [7]: 38%
growth [8]: 29%
growth [9]: 7.4% (active)
growth [10]: 41.1%
growth [11]: 16.6%
growth [12]: 35.2%
growth [13]: 51.1%
growth [14]: 23.7%
growth [15]: 57.8%
growth [16]: 18.8%
growth [17]: 5.18% (active)
growth [18]: 12.1%

N=c1c(S(=O)(=O)c2ccccc2)cc2c(=O)n3ccccc3nc2n1C1CCCC1
growth [1]: 95.8%
growth [2]: 91.9%
growth [3]: 74.9%
growth [4]: 105%
growth [5]: 39.4%
growth [6]: 92%
growth [7]: 80.2%
growth [8]: 80.8%
growth [9]: 113%
growth [10]: 93.2%
growth [11]: 76.6%
growth [12]: 108%
growth [13]: 64%
growth [14]: 86%
growth [15]: 83.5%
growth [16]: 91.2%
growth [17]: 83.7%
growth [19]: 111%
growth [18]: 110%

CCN(CC)CCCCCCNc1ccnc2cc(Cl)ccc12
growth [1]: 83.4%
growth [2]: 108%
growth [3]: 96.2%
growth [4]: 92.9%
growth [5]: 98.8%
growth [6]: 125%
growth [7]: 96.2%
growth [8]: 90.9%
growth [10]: 92.8%
growth [11]: 30.1%
growth [12]: 99.6%
growth [13]: 51.8%
growth [15]: 77.4%
growth [16]: 97%
growth [17]: 52.5%
growth [19]: 102%
growth [18]: 38%

C#Cc1cc2c(N)c(C(=O)c3cc(OC)c(OC)c(OC)c3)[nH]c2cc1OC
growth [1]: 43.1%
growth [2]: 50%
growth [3]: 43.2%
growth [20]: 24.4%
growth [5]: -4.39% (active)
growth [6]: -4.05% (active)
growth [7]: 45.4%
growth [8]: 46.8%
growth [9]: -16.3% (active)
growth [10]: 19%
growth [11]: 13.4%
growth [12]: 25.7%
growth [13]: 49.2%
growth [14]: -5.3% (active)
growth [15]: 49.6%
growth [17]: -23.6% (active)
growth [19]: 70.5%
growth [18]: 19.9%

CC1(C)C(=O)/C(=C\c2ccccn2)C[C@]2(C)[C@H]3CC[C@@H]4[C@@H](C(=O)/C=C/c5ccccn5)CC[C@@]4(C)[C@]3(C)CC[C@@H]12
growth [1]: -49.2% (active)
growth [2]: -33.8% (active)
growth [3]: 21.3%
growth [4]: -36.2% (active)
growth [5]: -31.9% (active)
growth [6]: -23.3% (active)
growth [7]: 5.27% (active)
growth [8]: -69.4% (active)
growth [10]: -77.1% (active)
growth [11]: 0.811% (active)
growth [12]: -35.8% (active)
growth [13]: -60% (active)
growth [14]: -90.7% (active)
growth [15]: 9.75% (active)
growth [16]: -77.9% (active)
growth [17]: -43.5% (active)
growth [19]: 7.39% (active)
growth [18]: 3.45% (active)

CC(=O)c1c(C)[nH]c(-c2nc3ccc(N4CCN(C)CC4)cc3[nH]2)c1-c1ccc(N(C)C)cc1
growth [1]: 40%
growth [2]: 47.4%
growth [3]: 40.6%
growth [4]: 53%
growth [5]: 33.1%
growth [6]: 42.1%
growth [7]: 40.2%
growth [8]: 38.7%
growth [9]: 7% (active)
growth [10]: 63.9%
growth [11]: 21.1%
growth [12]: 26.7%
growth [13]: 36.1%
growth [14]: 37.2%
growth [15]: 59.4%
growth [16]: 43.2%
growth [17]: 39.3%
growth [19]: 36.4%
growth [18]: 34.6%

c1csc(-c2nc(-c3cc4ccccc4c(N4CCOCC4)n3)cs2)c1
growth [1]: 87.8%
growth [2]: 107%
growth [3]: 94.1%
growth [4]: 100%
growth [5]: 116%
growth [6]: 93.8%
growth [7]: 95.6%
growth [8]: 96.9%
growth [9]: 20.5%
growth [10]: 113%
growth [11]: 102%
growth [12]: 0.576% (active)
growth [13]: 88.7%
growth [14]: 111%
growth [15]: 91.6%
growth [16]: 101%
growth [17]: 103%
growth [19]: 17.3%
growth [18]: 49.1%

Cc1ccc(N(CC(=O)Nc2ccc(S(=O)(=O)NC3CCN(C)CC3)cc2)S(=O)(=O)c2ccc(Cl)cc2)cc1
growth [1]: 90.7%
growth [2]: 87.7%
growth [3]: 88.9%
growth [20]: 96.2%
growth [5]: 69.6%
growth [6]: 90.4%
growth [7]: 69.2%
growth [8]: 87.4%
growth [10]: 71.9%
growth [11]: 19.5%
growth [12]: -47.5% (active)
growth [13]: 53.6%
growth [14]: 36.4%
growth [15]: 68.7%
growth [16]: 101%
growth [17]: 85.4%
growth [18]: 63%

O=S(=O)(NCCNc1cc(-c2cn(-c3ccccc3)nc2-c2cccc(O)c2)ccn1)c1ccc(Cl)cc1
growth [1]: 36.6%
growth [2]: 45.9%
growth [3]: 56.8%
growth [4]: 26.3%
growth [5]: 33.8%
growth [6]: 32.3%
growth [7]: 31.1%
growth [8]: 12%
growth [9]: -48% (active)
growth [10]: 62.8%
growth [11]: 2.13% (active)
growth [12]: 34.5%
growth [13]: -2.86% (active)
growth [14]: 38%
growth [15]: 40.2%
growth [16]: 13.3%
growth [17]: 61.8%
growth [18]: 23.5%

COC(=O)[C@]12CC[C@@H](C)[C@H](C)[C@@H]1C1=CC(=O)[C@@H]3[C@@]4(C)C[C@@H](OC(C)=O)[C@H](OC(C)=O)[C@@](C)(COC(C)=O)[C@@H]4C(=O)C[C@@]3(C)[C@]1(C)CC2
growth [1]: 45.4%
growth [2]: 41.8%
growth [3]: 82.6%
growth [4]: 32.4%
growth [5]: 18.1%
growth [6]: 47.6%
growth [7]: 42.5%
growth [8]: 68.5%
growth [9]: 39.5%
growth [10]: 73%
growth [12]: 44.6%
growth [13]: 41.6%
growth [14]: 64.5%
growth [15]: 73.8%
growth [16]: 51.6%
growth [17]: 72.3%
growth [18]: 29.5%

COC(=O)CNc1nc(N(C)O)nc(N(C)O)n1
growth [2]: 61.3%

CCCC1CCCCN1C(=O)OCC(C)C (stereo unspecified)
growth [2]: 105%

Cn1cc(-c2nc(-c3c[nH]c4ncccc34)cs2)c2cc(Br)ccc21
growth [2]: 95.7%
growth [3]: 76.4%
growth [20]: 109%
growth [5]: 89.1%
growth [6]: 86.5%
growth [7]: 86.7%
growth [8]: 80.6%
growth [9]: 106%
growth [10]: 73.2%
growth [11]: 59.5%
growth [13]: 84.6%
growth [14]: 75.7%
growth [15]: 99.1%
growth [16]: 84.6%
growth [17]: 108%
growth [19]: 120%
growth [18]: 75.5%

COc1cccc(-c2nn(-c3ccccc3)cc2-c2ccnc(NCCNS(=O)(=O)c3cccc(F)c3)c2)c1
growth [2]: 39.3%
growth [3]: 59%
growth [20]: 55.3%
growth [4]: 24.2%
growth [5]: 22.3%
growth [6]: 3.7% (active)
growth [7]: 24.8%
growth [8]: 25.9%
growth [9]: 16.6%
growth [10]: 58%
growth [11]: 11.9%
growth [12]: 78.2%
growth [13]: 9.24% (active)
growth [14]: 44.1%
growth [15]: 48.1%
growth [16]: 13.2%
growth [17]: 52.3%
growth [18]: 27.2%

Nc1c2c(nc3ccc(Cl)cc13)CC(c1ccccc1)CC2=O (stereo unspecified)
growth [2]: 85%
growth [3]: 62.1%
growth [20]: 53.9%
growth [4]: 15.2%
growth [5]: 84.6%
growth [6]: 41.1%
growth [7]: 56.7%
growth [8]: 55.1%
growth [9]: 39.3%
growth [10]: 63.9%
growth [11]: 18%
growth [12]: 40.3%
growth [13]: 66.8%
growth [14]: 55.8%
growth [15]: 64.1%
growth [16]: 24.5%
growth [17]: 38.5%
growth [19]: 64%
growth [18]: 13.9%

O=C1c2ccccc2NC(c2cn(-c3ccccc3)nc2-c2cccs2)N1Cc1ccccc1 (stereo unspecified)
growth [2]: 96.3%
growth [3]: 85.3%
growth [20]: 86.9%
growth [4]: 94.5%
growth [5]: 74.1%
growth [6]: 72.3%
growth [7]: 82.8%
growth [8]: 73.6%
growth [9]: 93.5%
growth [10]: 97.6%
growth [11]: 70.7%
growth [12]: 109%
growth [13]: 77.4%
growth [14]: 94.5%
growth [15]: 78.9%
growth [16]: 80%
growth [17]: 88.5%
growth [19]: 103%
growth [18]: 80%

O=c1c(CNc2ccc(S(=O)(=O)Nc3ncccn3)cc2)coc2ccccc12
growth [2]: 103%
growth [3]: 97.1%
growth [20]: 93%
growth [4]: 105%
growth [5]: 102%
growth [6]: 89.7%
growth [7]: 93.5%
growth [8]: 102%
growth [9]: 105%
growth [10]: 108%
growth [11]: 100%
growth [12]: 94%
growth [13]: 99.9%
growth [14]: 103%
growth [15]: 108%
growth [17]: 95.2%
growth [19]: 108%
growth [18]: 99.2%

Cn1cccc1/C=C1/SC(=S)N(CCc2ccc(O)cc2)C1=O
growth [2]: 87.8%
growth [3]: 87.3%
growth [4]: 33.6%
growth [5]: 88.3%
growth [6]: 47.8%
growth [7]: 61.5%
growth [8]: 64.4%
growth [9]: 103%
growth [10]: 82.3%
growth [11]: 18.6%
growth [12]: 36.7%
growth [13]: 59.1%
growth [14]: 76.6%
growth [15]: 74%
growth [16]: 37.6%
growth [17]: 43.6%
growth [19]: 74.1%
growth [18]: 19.9%
